About 83,000 compounds went through this panel and 20% of them were active in at least one assay; those are over-represented in the sample as a whole.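 Testing used 96-well plates and a 48-hour single-concentration exposure. Example: -40 means 40% of the starting cells died.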 Calls of active or inactive are those of the source. Rule for the calls: active = growth percent below 10; inactive = the rest.
Legend:
Assay in all cases: NCI-60 one-dose screen, 48 h (100 = growth as untreated, 0 = no growth, -100 = all killed)
Conditions in all cases: 10 µM
NCI-H23 lung = system: NCI-H23 lung
NCI-H226 lung = system: NCI-H226 lung
NCI-H322M lung = system: NCI-H322M lung
HOP-62 NSCLC = system: HOP-62 NSCLC
NCI-H460 lung = system: NCI-H460 lung
NCI-H522 lung = system: NCI-H522 lung
A549/ATCC NSCLC = system: A549/ATCC NSCLC
786-0 renal = system: 786-0 renal
COLO 205 colon = system: COLO 205 colon
DU-145 prostate = system: DU-145 prostate
K-562 leukemia = system: K-562 leukemia
MALME-3M melanoma = system: MALME-3M melanoma
MDA-MB-231 breast = system: MDA-MB-231 breast
RXF 393 renal = system: RXF 393 renal
SF-268 CNS = system: SF-268 CNS
SF-295 CNS = system: SF-295 CNS
SF-539 CNS = system: SF-539 CNS
UACC-257 melanoma = system: UACC-257 melanoma
M14 melanoma = system: M14 melanoma
HCT-15 colon = system: HCT-15 colon

Measured: growth

CN(C)c1ccc(Cc2ccc(N(C)C)cc2Cl)c(Cl)c1
inactive: NCI-H23 lung 97% | NCI-H226 lung 89.4% | NCI-H322M lung 99.3% | HOP-62 NSCLC 105% | NCI-H460 lung 98.4% | NCI-H522 lung 80.1% | A549/ATCC NSCLC 96.5% | 786-0 renal 112% | COLO 205 colon 108% | DU-145 prostate 103% | K-562 leukemia 90.2% | MALME-3M melanoma 91.9% | MDA-MB-231 breast 109% | RXF 393 renal 93.2% | SF-268 CNS 103% | SF-295 CNS 116% | SF-539 CNS 108% | UACC-257 melanoma 110% | M14 melanoma 107% | HCT-15 colon 101%

Nc1c(C(=O)Nc2ccccc2Cl)sc2nc3c(cc12)C(=O)CCC3
active: COLO 205 colon 3.38%
inactive: NCI-H23 lung 42.3% | NCI-H226 lung 75.9% | NCI-H322M lung 37.9% | HOP-62 NSCLC 83.3% | NCI-H460 lung 12.4% | NCI-H522 lung 32.8% | A549/ATCC NSCLC 24.9% | 786-0 renal 91.1% | DU-145 prostate 48.5% | K-562 leukemia 24.9% | MALME-3M melanoma 38.5% | MDA-MB-231 breast 70.3% | RXF 393 renal 61.7% | SF-268 CNS 95.7% | SF-295 CNS 14.7% | SF-539 CNS 69.9% | UACC-257 melanoma 42.9% | M14 melanoma 50.2% | HCT-15 colon 32.8%

O=C(CCCCC(=O)Nc1ccc2c(c1)/C(=C/c1ccc[nH]1)C(=O)N2)NO
inactive: NCI-H23 lung 106% | NCI-H226 lung 91.1% | NCI-H322M lung 64.1% | HOP-62 NSCLC 94.3% | NCI-H460 lung 97.6% | NCI-H522 lung 49.4% | A549/ATCC NSCLC 95.6% | 786-0 renal 94.4% | COLO 205 colon 89% | DU-145 prostate 91.2% | K-562 leukemia 85% | MALME-3M melanoma 17.5% | MDA-MB-231 breast 94.4% | RXF 393 renal 76.8% | SF-268 CNS 76.2% | SF-295 CNS 102% | SF-539 CNS 81.1% | UACC-257 melanoma 70.6% | M14 melanoma 58.6% | HCT-15 colon 96.2%

CN(CCc1ccccn1)c1ccccc1
inactive: NCI-H23 lung 110% | NCI-H226 lung 113% | NCI-H322M lung 113% | HOP-62 NSCLC 104% | NCI-H460 lung 118% | NCI-H522 lung 109% | A549/ATCC NSCLC 99.7% | 786-0 renal 98.5% | COLO 205 colon 104% | DU-145 prostate 121% | K-562 leukemia 95.2% | MALME-3M melanoma 168% | MDA-MB-231 breast 105% | RXF 393 renal 120% | SF-268 CNS 124% | SF-295 CNS 116% | SF-539 CNS 94.1% | UACC-257 melanoma 99.7% | M14 melanoma 100% | HCT-15 colon 89.8%

N#CCCN(NC(=O)OCc1ccccc1)C(=O)OCc1ccccc1
inactive: NCI-H23 lung 107% | NCI-H226 lung 115% | NCI-H322M lung 109% | HOP-62 NSCLC 120% | NCI-H460 lung 103% | NCI-H522 lung 120% | A549/ATCC NSCLC 106% | 786-0 renal 97.9% | COLO 205 colon 119% | DU-145 prostate 109% | K-562 leukemia 106% | MALME-3M melanoma 105% | MDA-MB-231 breast 113% | RXF 393 renal 111% | SF-268 CNS 106% | SF-295 CNS 99.1% | SF-539 CNS 106% | UACC-257 melanoma 107% | M14 melanoma 103% | HCT-15 colon 107%

C/C(N)=C(\C#N)C(=O)c1ccccc1
inactive: NCI-H23 lung 104% | NCI-H226 lung 98% | NCI-H322M lung 107% | HOP-62 NSCLC 105% | NCI-H460 lung 103% | NCI-H522 lung 96.6% | A549/ATCC NSCLC 97.6% | 786-0 renal 106% | COLO 205 colon 105% | DU-145 prostate 110% | K-562 leukemia 109% | MALME-3M melanoma 90.5% | MDA-MB-231 breast 121% | RXF 393 renal 97.5% | SF-268 CNS 110% | SF-295 CNS 94.1% | SF-539 CNS 103% | UACC-257 melanoma 88% | M14 melanoma 110% | HCT-15 colon 98.2%

Cc1ccc(C(=O)N2C/C(=C/c3ccc(F)cc3)C(=O)/C(=C/c3ccc(F)cc3)C2)cc1
inactive: NCI-H23 lung 97.6% | NCI-H226 lung 86.9% | NCI-H322M lung 90.6% | HOP-62 NSCLC 96.4% | NCI-H460 lung 101% | NCI-H522 lung 67.7% | A549/ATCC NSCLC 94.5% | 786-0 renal 91.6% | COLO 205 colon 111% | DU-145 prostate 101% | K-562 leukemia 44.2% | MALME-3M melanoma 98.5% | MDA-MB-231 breast 83.4% | RXF 393 renal 90.4% | SF-268 CNS 85.2% | SF-295 CNS 92.5% | SF-539 CNS 93.2% | UACC-257 melanoma 94.4% | M14 melanoma 84.8% | HCT-15 colon 95.1%

CNc1ncc(-c2ccc(C(F)(F)F)cc2)c(NC2CCCCCC2)n1
inactive: NCI-H23 lung 62.6% | NCI-H226 lung 70.3% | NCI-H322M lung 76.6% | HOP-62 NSCLC 92.6% | NCI-H460 lung 87.8% | NCI-H522 lung 57.6% | A549/ATCC NSCLC 69.1% | 786-0 renal 79.4% | COLO 205 colon 68.5% | DU-145 prostate 91% | K-562 leukemia 76.2% | MALME-3M melanoma 61.3% | MDA-MB-231 breast 92.8% | RXF 393 renal 80.6% | SF-268 CNS 99.7% | SF-295 CNS 79.4% | SF-539 CNS 93.5% | UACC-257 melanoma 73.2% | M14 melanoma 93.9% | HCT-15 colon 81.5%

CCN1CCN(c2nc3ccccc3c3c(=O)c4ccccc4sc23)CC1
inactive: NCI-H23 lung 64.2% | NCI-H226 lung 49.5% | NCI-H322M lung 68.4% | HOP-62 NSCLC 39.4% | NCI-H460 lung 20% | NCI-H522 lung 35.4% | A549/ATCC NSCLC 31% | 786-0 renal 47% | COLO 205 colon 10.7% | DU-145 prostate 33% | K-562 leukemia 12.8% | MALME-3M melanoma 52.5% | RXF 393 renal 29.8% | SF-268 CNS 45.6% | SF-295 CNS 24.6% | SF-539 CNS 48% | UACC-257 melanoma 73.9% | HCT-15 colon 31.8%
active: MDA-MB-231 breast -2.38% | M14 melanoma -18.5%

O=C1/C(=C\c2ccc(F)cc2)CN(C(=O)c2ccccc2)C/C1=C\c1ccc(F)cc1
active: NCI-H522 lung -8.75% | K-562 leukemia 4.01% | MALME-3M melanoma 8.3% | MDA-MB-231 breast -25.9% | SF-295 CNS -3.21% | M14 melanoma 4.22% | HCT-15 colon 1.64%
inactive: NCI-H23 lung 61.8% | NCI-H226 lung 36.6% | NCI-H322M lung 73.6% | HOP-62 NSCLC 53.3% | NCI-H460 lung 58% | A549/ATCC NSCLC 49.2% | 786-0 renal 33.6% | COLO 205 colon 50.9% | DU-145 prostate 31.7% | RXF 393 renal 26.6% | SF-268 CNS 26% | SF-539 CNS 69.2% | UACC-257 melanoma 36.5%

CN(C)c1ccc(N=C2C=CC(=O)c3ccccc32)cc1
inactive: NCI-H23 lung 35.1% | NCI-H226 lung 91.7% | NCI-H322M lung 14.9% | HOP-62 NSCLC 82.5% | NCI-H460 lung 15.3% | NCI-H522 lung 48.2% | A549/ATCC NSCLC 28% | 786-0 renal 90.3% | COLO 205 colon 11.8% | K-562 leukemia 69.8% | MDA-MB-231 breast 59.5% | RXF 393 renal 81.2% | SF-268 CNS 73.9% | SF-295 CNS 60.5% | SF-539 CNS 88.7% | UACC-257 melanoma 65.3% | HCT-15 colon 53.5%
active: DU-145 prostate -58% | MALME-3M melanoma -11.2% | M14 melanoma -18.2%

CCN(CC)Cc1cc(Nc2ccnc3cc(Cl)ccc23)ccc1OC
inactive: NCI-H23 lung 87.8% | NCI-H226 lung 105% | NCI-H322M lung 99% | HOP-62 NSCLC 88% | NCI-H460 lung 90.1% | NCI-H522 lung 69.3% | A549/ATCC NSCLC 89.6% | 786-0 renal 97.4% | COLO 205 colon 62.4% | DU-145 prostate 107% | K-562 leukemia 45.1% | MALME-3M melanoma 110% | MDA-MB-231 breast 55.7% | RXF 393 renal 64.2% | SF-268 CNS 96.6% | SF-295 CNS 91% | SF-539 CNS 62.7% | UACC-257 melanoma 94.4% | HCT-15 colon 56.4%
active: M14 melanoma 7.19%

COc1ccc(/C=C2/CN(C(=O)c3ccc(C)cc3)C/C(=C\c3ccc(OC)cc3)C2=O)cc1
inactive: NCI-H23 lung 87.6% | NCI-H226 lung 82.1% | NCI-H322M lung 90.2% | HOP-62 NSCLC 89.7% | NCI-H460 lung 105% | NCI-H522 lung 69.1% | A549/ATCC NSCLC 87.9% | 786-0 renal 99.9% | COLO 205 colon 97.6% | DU-145 prostate 93.5% | K-562 leukemia 23.7% | MALME-3M melanoma 91.4% | MDA-MB-231 breast 87.1% | RXF 393 renal 92.3% | SF-268 CNS 87.4% | SF-295 CNS 85.2% | SF-539 CNS 102% | UACC-257 melanoma 98.1% | M14 melanoma 69.4% | HCT-15 colon 91.3%

COc1ccc(-c2nc(-c3nc4ccc(Cl)cc4[nH]3)c3ccccn23)cc1
active: NCI-H226 lung -45.7% | HOP-62 NSCLC -77.9% | NCI-H460 lung -24.1% | NCI-H522 lung -3.06% | A549/ATCC NSCLC -37.4% | 786-0 renal -72.7% | MALME-3M melanoma -10.8% | RXF 393 renal -54.8% | SF-268 CNS -8.4% | SF-295 CNS 6.74% | SF-539 CNS -13.7%
inactive: NCI-H23 lung 84.1% | NCI-H322M lung 54.6% | COLO 205 colon 76% | DU-145 prostate 25.6% | K-562 leukemia 55.8% | MDA-MB-231 breast 11.8% | UACC-257 melanoma 49.4% | M14 melanoma 62.3% | HCT-15 colon 62.8%
